Assay outcomes deposited in PubChem by Buhrlage Lab, Dana-Farber Cancer Institute and Novartis Institutes for BioMedical Research (Cambridge, Mass).
Most compounds without a hit are left out; they make up all but 12% or so of the library.
USP17 block = blocks human USP17 ubiquitin-rhodamine cleavage. purified USP17, Ub-rhodamine cleavage fluorescence, 3 h. inhibition, % at 50 µM. 47,000 compounds, 6.5% hits
USP8 block = inhibitors of human USP8 deubiquitinase | P40818 | purified USP8, Ub-rhodamine cleavage fluorescence, 30 min | inhibition, % at 20 µM | 47,000 compounds, 4.2% hits | AID 1645853
USP30 block = inhibitors of human USP30 deubiquitinase. purified USP30, Ub-rhodamine cleavage fluorescence. inhibition, % at 25 µM. 47,000 compounds, 5.3% hits. AID 1645860
Starred values were filed as active, the others as inactive; · = no result shown. Rule as the data show it: active = inhibition above about 30%; inactive = the rest.

SMILES	USP17 block	USP8 block	USP30 block
O=C(NCCc1ccccc1)N1CC[C@@H]2CNS(=O)(=O)[C@@H]2CC1	4	-28	19
CC(Nc1ccccc1N1CCOCC1)C(=O)Nc1cc(C(F)(F)F)ccc1N1CCOCC1 (stereo unspecified)	9	16	8
CCOC(=O)c1ccc(NC(=O)Cn2cnc3scc(-c4ccc5c(c4)CCCC5)c3c2=O)cc1	17	-7	-17
CCCc1nc(C2CN(C(=O)c3cscn3)CCO2)n[nH]1 (stereo unspecified)	7	9	2
CCCN1CCN(c2nnc(-c3nnc(C)o3)c3ccccc23)CC1	5	-2	14
COc1ccc(N(C)S(=O)(=O)c2cccc(C(=O)OCC(=O)N(Cc3ccccc3)C(C)C)c2)cc1	14	22	30*
Cc1ccc2[nH]c3c(=O)n(CCN4CCNCC4)cnc3c2c1	0	6	21
c1ccc2c(CN3CCC(c4nnc(-c5ccncc5)o4)CC3)cccc2c1	-3	-12	-13
Cn1nccc1C(=O)N[C@@H]1C[C@@H](Oc2ccccc2)[C@H](O)[C@H]1N1CCCCC1	2	9	0
COc1ccccc1NS(=O)(=O)c1c(C(C)C)nc2sc(C)cn12	-4	-6	2
O=C(NCc1cccnc1)c1cn(-c2ccc(Cl)cc2)nn1	2	1	0
O=C(Nc1cc(-c2cccnc2)no1)c1ccc2c(c1)OCO2	7	11	9
O=C(CN1C(=O)COc2cc(Cl)ccc21)NC1CC1	2	-1	1
COc1ccc(N2CCN(C(=O)c3cncc(NS(=O)(=O)c4ccc(F)cc4)c3)CC2)cc1	11	42*	-9
O=C(Nc1ccc2c(c1)OCO2)c1ccc(N2CCCC2=O)cc1	50*	23	16
CN1[C@@H](CCC(=O)N2CC[C@@H](O)C2)CNC(=O)[C@@H]2[C@H]1CCN2C1CCCCC1	-7	-7	-20
O=C(NCc1ccc2c(c1)OCO2)c1nnn(-c2ccc(Cl)cc2)c1-c1cccnc1	21	-8	-2
Cc1sc2ncnc(-n3ncc(C#N)c3N)c2c1-c1ccccc1	25	-6	·
CC1(C)C(O)CCC2(C)C1CCC1(C)C2C(=O)C=C2[C@@H]3C[C@@](C)(C(=O)O)CCC3(C)CC[C@]21C (stereo partly specified)	46*	3	49*
Cc1ccn2cc(CCNC(=O)c3ccc(F)c(F)c3)nc2c1	-2	-1	-44
O=C(CSc1cc(N2CCCCC2)ncn1)NC1CCCC1	6	4	18
COc1ccccc1C1C2=C(NCCN=C2c2ccccc2)C(=O)N1c1ccccc1 (stereo unspecified)	-7	-4	-6
O=C(NCCCN1CCCC1=O)c1cc2cn(C3CC3)cc2s1	14	66*	-209
CC(C)N(Cc1cc(=O)[nH]c2ccccc12)C(=O)c1cccc(Br)c1	2	12	27
Cc1nnc2n1CCN(C(=O)c1ccc(OC(F)(F)F)cc1)C2	-4	9	8
SMILES	USP17 block	USP8 block	USP30 block
Cc1ccc2[nH]c(=O)c(-c3noc(CCC(=O)NC4CCCC4)n3)cc2c1	-67	6	-60
Cc1ccc(CN2CCCn3nc(C(=O)NCc4ccccc4C)cc3C2=O)cc1	50*	14	52*
COc1cc(NC(=O)COC(=O)C2(c3ccccc3F)CCCC2)cc(OC)c1	14	26	41*
O=C(NC1CCCC1)C1CC(=O)N(c2cccc(-c3noc(-c4cccs4)n3)c2)C1 (stereo unspecified)	61*	0	-41
Cn1c(=O)cc(C(=O)Nc2cc(C(F)(F)F)cc(C(F)(F)F)c2)[nH]c1=O	21	20	36*
CNc1nccnc1C1CN(C(=O)c2c(C(C)C)noc2C)CCO1 (stereo unspecified)	6	32*	10
COc1ccccc1-c1noc(-c2nnn(Cc3nc(-c4ccc(C)cc4)oc3C)c2C)n1	-7	2	32*
Cc1nc(-c2cccc(N3CC(C(=O)Nc4ccccc4C)CC3=O)c2)no1 (stereo unspecified)	11	19	19
Cc1ccc(NC(=O)c2cc(CN3CCOCC3)on2)c(C)c1	5	11	12
COc1ccccc1CNC(=O)Cn1c(=O)c2c(ncn2CC(C)C)n(Cc2ccccc2)c1=O	19	26	31*
Cc1cc(N2CCN(C)CC2)n2nc(CN3CCCC(C)C3)nc2n1 (stereo unspecified)	-9	-2	-49
N[C@@H]1C[C@@H](Oc2cccc(F)c2)[C@H](O)[C@H]1N1CCOCC1	-10	1	18
CC(C)(C)NC(=O)COC(=O)C1(c2cccc(F)c2)CCCC1	-1	3	11
CN(C)C(=O)N1CCN(S(=O)(=O)c2ccc(Cl)cc2)CC2(CNC(=O)C2)C1 (stereo unspecified)	8	-5	16
COc1ccc2[nH]c3c(=O)n(CCN4CCOCC4)cnc3c2c1	2	8	3
Cc1ccc(-n2c(-c3ccccc3)cn3c4c(=O)[nH]c(=O)n(C)c4nc23)cc1Cl	52*	-7	34*
COCCN1C(=O)c2ccccc2C(C(=O)NCc2ccccc2OC)C12CCCC2 (stereo unspecified)	-11	6	-16
Cc1cccc(CCN(Cc2cc3cccc(C)c3[nH]c2=O)C(=O)Nc2ccccc2)c1	-15	0	7
O=C(Nc1cccc(S(=O)(=O)N2CCCC2)c1)c1ccc(N2CCOCC2)c([N+](=O)[O-])c1	8	0	23
COc1ccc2nc(NC(=O)CCCOc3ccc(C(C)=O)cc3)sc2c1	-5	-55	-37
CCN(c1ccc(NC(=O)COC(=O)c2cccnc2Nc2cccc(C(F)(F)F)c2)cc1)C(C)C	5	9	24
CCNC(=O)c1cc2nc(N(C)C)n(-c3ccccc3)c2s1	38*	75*	-38
Cc1ccc(CNC(=O)c2cc(-c3ccccc3)nn2-c2ccccc2)cc1	22	19	34*
CC1=C[C@H]2N(c3ccc(C)cc31)[C@H](C(=O)c1cccs1)[C@@H](C(=O)c1ccc(F)cc1)[C@]21C(=O)Nc2ccccc21	59*	78*	-72
COc1ccc(NC(=O)NCCN2CCN(c3ccc(Cl)cc3)CC2)cc1	3	-3	15
SMILES	USP17 block	USP8 block	USP30 block
COc1cccc(CN2CCC(C(=O)NC(C)c3ccccc3)CC2)c1O (stereo unspecified)	1	-5	3
COc1ccc2c(CCNC(=O)CSc3nnnn3-c3ccc(C)cc3C)c[nH]c2c1	25	7	-36
Cc1ccc(N2CC(c3nc4ccccc4n3CCCCOc3ccccc3)CC2=O)cc1 (stereo unspecified)	17	5	52*
COc1ccc(CC(NC(C)=O)C(=O)NC2CCN(c3nc(OC)nc(OC)n3)CC2)cc1 (stereo unspecified)	17	7	32*
COc1ccc(CNC(=O)c2[nH]cnc2C(=O)NCc2ccccn2)c(OC)c1	0	-39	12
COc1ccc(NC(=O)CCN2C(=O)[C@@H]3Cc4ccccc4CN3C2=O)cc1	-2	-21	5
COc1cc2c(cc1OC)[C@H](C)N(CC1C(=O)O[C@@H]3C[C@@]4(C)CCC[C@H](C)C4=C[C@H]13)CC2 (stereo partly specified)	-19	45*	-236
O=C(Nc1ccc(Cl)cc1)C1C2C=CC3(O2)C1C(=O)N(C1CC1)C3C(=O)NC1CCCCC1 (stereo unspecified)	36*	14	4
COc1ccccc1CNC(=O)C1=CCN(Cc2ccc(C)cc2)CC1	-11	-1	-14
O=C(Nc1ccccc1N1CCOCC1)c1ccc(S(=O)(=O)N2CCOCC2)cc1	-11	-50	15
CCC(=O)Nc1nc2cc(NC(=O)c3cc(OC)c(OC)c(OC)c3)ccc2s1	-44	0	-130
Cc1ccc2c(c1)C(Cc1ccc(OC(C)C)cc1)C(=O)N2 (stereo unspecified)	2	9	6
